# Test results as given in PubChem BioAssay.
# Values joined by “and” are separate entries in the source; they are usually repeats but may differ in a detail not shown here. Equal values may be shown once. Records with an inconclusive call do not appear. Active and inactive are the calls of the source.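 Rule for the calls, unless noted: active = compounds whose cell count with miR-34 switched on is under 0.7 times the count with it off; inactive = the rest.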
# How the values were obtained:
# [1] = SU-DIPG-XXV glioma cell viability, MIPE5.0 library, qHTS (AID 1347068; cut-off not given, nearly all actives have IC50 up to about 30 µM)
# [2] = sensitizers of A549 cells to miR-34 induction, primary screen, imaging, A549 dox-inducible miR-34, nuclei and caspase counts (AID 1347080); settings: A549 miR-34 inducible, Hoechst nuclei count, 48 h
# [3] = stronger effect = lower value, cell number ratio, induced over uninduced
# [4] = measured here: relative caspase fold change +Dox/-Dox
# [5] = measured here: total cells with miR-34 induction, stronger effect = lower value
# [6] = measured here: total cells without miR-34 induction
Compound,outcome [1],"fold change [2, 3]","fold change [2, 4]","cell count [2, 5]","cell count [2, 6]"
O=C(O)C[C@H]1CCc2c1[nH]c1ccc(OCc3ccc(C4CCCC4)c(C(F)(F)F)c3)cc21,inactive,–,–,–,–
CCCCCCCCCCCCCCCC(=O)OC[C@@H](O)COP(=O)([O-])OCC[N+](C)(C)C,–,1.02 (inactive),1.32,5910,5770
NC(=O)CCC/C=C\C[C@@H]1[C@@H](/C=C/[C@@H](O)CCc2ccccc2)[C@H](O)C[C@@H]1O,–,0.961 (inactive),1.58,6210,6460
C[C@]12CCC3[C@@H](CC[C@H]4NC(=O)C=C[C@]34C)[C@@H]1CC[C@@H]2C(=O)Nc1cc(C(F)(F)F)ccc1C(F)(F)F (stereo not given in full),inactive,–,–,–,–
CC=CCC(C)C(O)C1C(=O)NC(CC)C(=O)N(C)CC(=O)N(C)C(CC(C)C)C(=O)NC(C(C)C)C(=O)N(C)C(CC(C)C)C(=O)NC(C)C(=O)NC(C)C(=O)N(C)C(CC(C)C)C(=O)N(C)C(CC(C)C)C(=O)N(C)C(C(C)C)C(=O)N1C (stereo not given),–,1.07 (inactive) and 0.992 (inactive),0.343 and 1.41,–,–
CN(CCO)C1CCN(c2ccc(Nc3ncc4c5ccnc(F)c5n(C5CCCC5)c4n3)nc2)CC1,inactive,–,–,–,–
C/C=C(/C)C(=O)O[C@H]1C(C)=CC23C(=O)C(C=C(CO)[C@@H](O)[C@]12O)[C@H]1[C@@H](C[C@H]3C)C1(C)C (stereo not given in full),inactive,–,–,–,–
c1ccc([B-]2(c3ccccc3)[NH2+]CCO2)cc1,–,0.926 (inactive),1.45,3950,4260
CCCCC/C=C\CCCC/C=C\C/C=C\CCCC(=O)O,–,0.917 (inactive),0.462,5360,5850
CCCCCCCCCCCCCCCC(=O)SCCOP(=O)([O-])OCC[N+](C)(C)C,–,1.04 (inactive),0.949,6100,5890
CCCCC[C@H](O)/C=C/[C@@H]1[C@@H](C/C=C\CCCCCC(=O)O)[C@@H](O)C[C@H]1O,–,0.876 (inactive),0.899,5260,6000
CCCCC[C@H](O)/C=C/[C@H]1[C@H](O)CC(=O)[C@@H]1C/C=C/CCCC(=O)O,–,0.972 (inactive),1.22,5510,5670
CCCCC[C@H](O)/C=C/[C@H]1C(=O)C[C@H](O)[C@@H]1CCCCCCC(=O)O,–,0.92 (inactive),0.486,4900,5320
CCCCC[C@H](O)/C=C/[C@H]1C(=O)C[C@H](O)[C@@H]1C/C=C\CCCC(=O)NCCO,–,1.05 (inactive),1.15,6200,5900
CCCCCCCCCCCCCCCCSC[C@H](COP(=O)([O-])OCC[N+](C)(C)C)NC(=O)CCCCCCCCCCCCCCC,–,1.04 (inactive),0.778,6260,6010
Cc1nnsc1C(=O)Nc1ccc(-n2nc(C(F)(F)F)cc2C(F)(F)F)cc1,–,1.08 (inactive),1.08,5850,5430
CCCC[C@H](C)C[C@H](O)/C=C/[C@H]1[C@H](O)CC(=O)[C@@H]1CCCC/C=C/C(=O)O,–,0.92 (inactive),1.29,5710,6200
CCCCC[C@H](O)/C=C/[C@H]1C(=O)C[C@H](O)[C@@H]1C/C=C\CCCC(=O)NC(CO)CO,–,0.913 (inactive),1.9,5680,6220
O=c1[nH]cc(CO)c(=O)[nH]1,–,1.01 (inactive),1.05,5770,5720
CCCCC[C@H](O)/C=C/[C@H]1[C@H](O)CC(=O)[C@@H]1C/C=C\CCCC(=O)NCCO,–,1.16 (inactive),1.44,6290,5420
OC1C[C@@H]2[C@@H](CC[C@@H](O)CCc3ccccc3)[C@H](O)C[C@@H]2O1 (stereo not given in full),–,1.04 (inactive),0.862,6130,5890
